Drawing on paper PMC6212790, “How bacterial xenogeneic silencer rok distinguishes foreign from self DNA in its resident genome”, this text covers binding signal for 174 sequences.

In all, about 33,000 sequences were measured (“e-score”: median about -0.038, highest 2% from about 0.33 on). The sample as a whole holds a higher share of the highest values than the screen did.

The target in the assay is T1, GST-Rok-C97-191 (Bacillus subtilis subsp. subtilis str. …, UniProt O34857 97-191).
T1 sequence: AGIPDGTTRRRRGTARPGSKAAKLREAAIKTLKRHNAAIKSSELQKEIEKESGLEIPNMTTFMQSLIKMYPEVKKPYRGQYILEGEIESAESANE
The experiment in a line: protein binding microarray; Rok is a gene silencer of Bacillus subtilis; high values mean tight binding. Particulars: protein: recombinant; tags: GST (pTH5325, pDEST15-Magic modified); dsDNA, one strand shown. In a few lines:
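Every oligonucleotide joins a 25-mer constant primer to a 35-mer variable part drawn from a de Bruijn sequence of order 10, so each non-palindromic 8-mer appears at least 32 times and each palindromic 8-mer 16 times. The preference for every 8-mer is reported as a unitless, rank-based enrichment score (E-score). This score spans 0.5 for the most favored 8-mer to −0.5 for the most disfavored.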
For AGAAGACA, the binding signal was 0.059 E-score.
Take ATAGTTCC: the binding signal is 0.143 E-score.
As for AGTAACTG, the binding signal is 0.124 E-score.
Consider ATCTATCG, for which the binding signal stood at 0.313 E-score.
Take CACTGCTA: the binding signal was 0.0112 E-score.
In the case of ATATATGG it was 0.279 E-score; in that of ATTTTTAC, 0.328 E-score; in that of TATAAAGA, -0.131 E-score.
As for AGGTAGTA, the figure is 0.328 E-score.
In the case of ACACTAGT it was 0.257 E-score.
On to AGTATATC, for which the binding signal is 0.261 E-score.
Turning to GAGTTTCA, the binding signal came to -0.0326 E-score.
Consider ACCGCCGA, for which the binding signal turned out to be -0.0492 E-score.
Regarding CTAAGCGA, the binding signal came to -0.171 E-score.
As for CGCCGTTC, the binding signal turned out to be -0.164 E-score.
In the case of TAGAACTA it was 0.368 E-score; in that of CATTACTA, 0.32 E-score; in that of TGTACAAA, 0.355 E-score.
In the case of CTAGATCA it was 0.199 E-score; in that of AGTTAAAC, 0.0755 E-score; in that of GTACCAAC, 0.0505 E-score.
With CGTCAACC, the binding signal is -0.182 E-score.
In the case of AGTACTAC it was 0.35 E-score; in that of TGTAGTAA, 0.286 E-score; in that of AAAATGTG, 0.218 E-score.
For the sequence AATAGATC, the binding signal is 0.161 E-score.
As for CCTGGTTA, the figure is 0.0123 E-score; as for GAATGTAC, 0.304 E-score; as for TCATCTAA, -0.0045 E-score.
As for AGAATTAC, the figure is 0.217 E-score.
For the sequence AAGATAAC, the binding signal was determined as 0.131 E-score.
In the case of GACTAGCA it was 0.101 E-score; in that of CTACTATC, 0.344 E-score; in that of CCCGCTCC, -0.108 E-score.
In the case of CTCGCATC it was -0.126 E-score.
GTCTACGA: the binding signal was -0.0769 E-score.
As for AGCGCAAG, the figure is -0.0906 E-score; as for AAAATATT, 0.327 E-score.
In the case of GAAATCTA, the binding signal came to 0.383 E-score.
As for CAGGGATC, the figure is -0.151 E-score.
In the case of GGTAATTA it was 0.395 E-score.
Regarding ATACGTAA, the binding signal is 0.371 E-score.
As for AGTCCATC, the figure is -0.159 E-score; as for GTGTTACA, 0.168 E-score.
For the sequence GTTCAGCA, the binding signal worked out at 0.0486 E-score.
Consider GACATATA, for which the binding signal was 0.307 E-score.
Consider ATGGTATC, for which the binding signal was 0.0289 E-score.
With GAATAGAA, the binding signal was found to be 0.209 E-score.
In the case of CTTATACA it was 0.263 E-score; in that of AATCTAGA, 0.331 E-score; in that of CTAAGATA, 0.213 E-score.
As for CCAGTGAC, the figure is -0.156 E-score.
In the case of ATATTATC it was 0.245 E-score; in that of TAGGTAGA, 0.386 E-score; in that of GACAAGTA, 0.226 E-score.
With CGTACTAG, the binding signal came out at 0.0424 E-score.
With GACTTATA, the binding signal turned out to be 0.279 E-score.
As for CTACTAGA, the figure is 0.293 E-score; as for CTAGTTGA, 0.2 E-score; as for AGGTAATG, 0.113 E-score.
In the case of AGTGCCGC it was -0.0284 E-score.
Regarding AGCTACTA, the binding signal worked out at 0.378 E-score.
As for CATATACA, the binding signal is 0.22 E-score.
As for CCCAGCAG, the figure is -0.112 E-score.
In the case of AAAAGACG it was 0.0272 E-score; in that of GTACCAGA, 0.0231 E-score.
Take AACTGCCC: the binding signal is -0.0946 E-score.
As for CTAGCTAC, the figure is 0.163 E-score; as for CTATCTTA, 0.227 E-score; as for AACAACTT, 0.144 E-score.
As for CGTAAATA, the figure is 0.254 E-score; as for AATTCTAA, 0.286 E-score; as for AAGTCTAG, 0.0844 E-score.
In the case of ACAATTTG it was 0.104 E-score.
Turning to CTACAAAC, the binding signal was 0.114 E-score.
As for GAAAGACA, the figure is -0.0886 E-score.
AATGATGC: the binding signal is 0.103 E-score.
Regarding CATACATG, the binding signal turned out to be 0.171 E-score.
In the case of TACCGGAA it was -0.0058 E-score; in that of AATTTACC, 0.345 E-score; in that of GGAATCTA, 0.339 E-score.
As for CCAGCGTC, the figure is -0.163 E-score.
Take CACGATGA: the binding signal worked out at -0.103 E-score.
As for GGTAAAAA, the binding signal turned out to be 0.379 E-score.
In the case of GTTAATGA it was 0.082 E-score; in that of ATGGTAAA, 0.23 E-score.
As for AGCTACCG, the figure is 0.228 E-score.
In the case of ATTATATC it was 0.384 E-score; in that of GAATTCAC, 0.074 E-score.
For ATGGTAGC, the binding signal amounted to 0.35 E-score.
As for GCTAGAAA, the figure is 0.314 E-score; as for ATTATCTG, 0.203 E-score; as for AGAGTAGC, 0.0737 E-score.
In the case of CTCTACGA it was 0.107 E-score.
Consider AAAAGCAA, for which the binding signal was found to be 0.148 E-score.
In the case of AATTGTAC it was 0.211 E-score; in that of ATCTATAG, 0.295 E-score; in that of GTAACTAC, 0.417 E-score.
In the case of GTTTCTAA it was -0.0431 E-score; in that of ACATCGAG, 0.0748 E-score.
On to CTAGTTTA, for which the binding signal worked out at 0.378 E-score.
As for GTAAATTA, the figure is 0.378 E-score; as for CACTAATC, 0.1 E-score; as for CAGACGGA, -0.1 E-score.
In the case of GTCAGGAC it was -0.147 E-score.
In the case of TATCTACA it was 0.361 E-score; in that of CTATGAGC, -0.0781 E-score.
In the case of ACTGACCA, the binding signal is -0.00734 E-score.
In the case of ACTACTAG it was 0.361 E-score; in that of CATATAAA, 0.138 E-score.
As for AAGTACTG, the figure is 0.145 E-score; as for CTTTTATC, 0.0697 E-score.
For the sequence TATACTAA, the binding signal turned out to be 0.382 E-score.
As for CGAAATTA, the figure is 0.31 E-score; as for AACTTATA, 0.345 E-score.
Regarding AAATACAT, the binding signal was 0.359 E-score.
As for ATATACCC, the figure is 0.127 E-score; as for ATACTACC, 0.379 E-score; as for GGCTTCTA, 0.11 E-score.
For the sequence GCCTACTA, the binding signal is 0.229 E-score.
In the case of ATACAAAA it was 0.276 E-score; in that of GACTAAAA, 0.144 E-score; in that of GGGTAAAA, 0.206 E-score.
Turning to CAAAGGAG, the binding signal stood at -0.156 E-score.
In the case of CACCTCGC it was -0.148 E-score; in that of CGAAACTC, 0.0357 E-score; in that of AATAGAAT, 0.318 E-score.
In the case of ATAGCTAC, the binding signal was 0.31 E-score.
As for AGAAGCGA, the binding signal is -0.104 E-score.
As for CTACTTAA, the binding signal worked out at 0.387 E-score.
In the case of TAAAACTA it was 0.334 E-score; in that of GAGTAGAA, 0.279 E-score; in that of CCAACTAA, 0.16 E-score.
As for CCCATTTC, the binding signal was determined as 0.0795 E-score.
As to ATCTAGGC, the binding signal stood at 0.0159 E-score.
As for ATTATACG, the figure is 0.388 E-score.
In the case of ATATATCA it was 0.396 E-score.
Regarding AGTAGAAC, the binding signal is 0.234 E-score.
For AAGATATG, the binding signal came to 0.117 E-score.
AATATGTC: the binding signal is 0.135 E-score.
In the case of ACCTTGGC it was -0.158 E-score.
On to CTACTTTC, for which the binding signal came out at 0.275 E-score.
In the case of TGCCGAAA it was -0.0675 E-score; in that of TGCGACAA, -0.0569 E-score; in that of ACTCCTTA, 0.00627 E-score.
With CGAAACCA, the binding signal stood at -0.131 E-score.
In the case of CCACTAAC it was 0.0126 E-score; in that of ACTACCCA, 0.332 E-score.
Consider ATATAGTA, for which the binding signal is 0.438 E-score.
As for GTATAGAA, the figure is 0.278 E-score.
In the case of TAATACTA it was 0.401 E-score; in that of CAACGGAC, -0.085 E-score; in that of GACGTATA, 0.174 E-score.
Turning to ATTCCGGC, the binding signal is 0.0407 E-score.
In the case of CAATCTAA it was 0.232 E-score; in that of GGCATTCA, -0.0675 E-score; in that of AGTTACAT, 0.342 E-score.
As to TAATAGTA, the binding signal was determined as 0.423 E-score.
With AACTAGCT, the binding signal came to 0.342 E-score.
In the case of AAGGTAGT it was 0.33 E-score; in that of AAAGGTAG, 0.316 E-score.
AATTACCC: the binding signal was determined as 0.185 E-score.
GACTACAA: the binding signal is -0.00391 E-score.
With ATGTGCCA, the binding signal worked out at -0.163 E-score.
For CATATGTC, the binding signal was 0.00539 E-score.
As for TGAAAGCA, the figure is 0.0344 E-score; as for ATACCATA, 0.267 E-score.
As for ATCAAAAT, the binding signal is 0.231 E-score.
As for AATAGAAC, the binding signal is 0.151 E-score.
Consider GAAATATA, for which the binding signal was 0.305 E-score.
As for AATATACG, the binding signal stood at 0.225 E-score.
Consider AACTAAAA, for which the binding signal was 0.347 E-score.
As for CCATAGCA, the figure is -0.0019 E-score; as for ACTACGAT, 0.362 E-score.
